# Test results taken from PubChem BioAssay (NCI).
# The panel holds about 83,000 compounds, 20% with a hit somewhere; the sample as a whole holds those more often.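 For each line, cells grew in 96-well plates with the test compound present at a single concentration for 48 hours.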 A number with no mark means an inactive call. The source made the active and inactive calls. How the source made its calls: active means growth percent below 10; inactive means the rest.
# Tested on: OVCAR-8 ovarian
# Test: NCI-60 one-dose screen, 48 h (100 = growth as untreated, 0 = no growth, -100 = all killed)
# Settings: 10 µM unless noted
row,SMILES,growth
1,N#Cc1c(-c2ccccc2)nc2c(c(-c3ccccc3)nn2-c2ccccc2)c1-c1ccc(N2CCOCC2)cc1,99%
2,O=C(CCCCCCCCC(=O)N/N=C\c1cc(Cl)ccc1O)N/N=C\c1cc(Cl)ccc1O,25.9%
3,CC12CCC(/C(=C/NNc3ccc([N+](=O)[O-])cc3[N+](=O)[O-])C1=O)C2(C)C (stereo not given),72.7%
4,Nc1ccc([N+](=O)[O-])cc1N=C/C=C/c1ccccc1,79.9%
5,CC1CN=C(c2cccc(-c3ccc(-c4ccccc4)o3)c2)N1 (stereo not given),33.7%
6,CCCCc1oc2ccccc2c1C(=O)c1ccc(O)cc1,82.2%
7,Cc1cc2oc(=O)cc(CP(=O)(O)O)c2cc1O,99.5%
8,CCOC(=O)C1=C(C)N=C2SC=C(c3ccccc3)N2[C@H]1c1cn[nH]c1-c1ccc(Cl)cc1,50.9%
9,CCN1C(=S)N(CC)C2C1NC(=S)N2/N=C/C=C/c1ccccc1OC (stereo not given),12.5%
10,CC(=O)N/C(=C1/OC(C(O)C(O)C(O)CO)CN1C)[P+](c1ccccc1)(c1ccccc1)c1ccccc1 (stereo not given),102%
11,CCn1cc(C(=O)N/N=C/c2ccc(Br)cc2)c(=O)c2cc(F)c(N3CCNC(C)C3)c(F)c21 (stereo not given),57.8%
12,CCNc1nc(-c2ccc(F)cc2)c(C#N)c(=O)n1C,73.8%
13,C(/C=C/c1ccccc1)=Nc1ccc(CCc2ccc(N=C/C=C/c3ccccc3)cc2)cc1,83.5%
14,O=C(N/N=C/c1ccc([N+](=O)[O-])cc1)c1ccc2nc(-c3ccc(Cl)cc3)[nH]c2c1,21.6%
15,Fc1ccc(CNc2c3ccccc3nc3ccccc23)cc1,22.3%
16,O=C(CSc1nnc2sc(Nc3cccc(Cl)c3)nn12)c1ccc(F)cc1,102%
17,Cn1c(=O)c2c(nc(NC3=NS(=O)(=O)c4ccccc43)n2Cc2ccccc2)n(C)c1=O,99.5%
18,O=c1nc(Nc2nc3ccccc3s2)[nH]c(=O)c2ccccc12,103%
19,c1ccc2cc(Cn3c[n+](Cc4ccc5ccccc5c4)c4ccccc43)ccc2c1,-47.9% (active)
20,Cc1[nH]c(/C=C/C(=O)c2ccc(C(F)(F)F)c(F)c2)c(C)c1C(=O)NCC(C)C,89.4%
21,O=C(Nc1cccc(NC(=O)C2CCCCC2)c1)c1ccccn1,104%
22,CCOC(=O)c1c2c(n3ccccc13)C(=O)c1ncccc1C2=O,5.6% (active)
23,COc1ccc(C(c2cc(OC)c(OC)c(OC)c2)N2CCN(Cc3ccccc3)CC2)cc1 (stereo not given),92.6%
24,CN(C)c1ccc(/C=C2/C=C(c3ccccc3)OC2=O)cc1,100%
25,C#CC#CC#CC#CC#CC#CC#CC#CCC1OCC(COC(=O)O[C@@H](C(=O)O[C@H]2C[C@@]3(O)[C@@H](OC(=O)c4ccccc4)[C@@H]4[C@]5(OC(C)=O)CO[C@@H]5C[C@H](O)[C@@]4(C)C(=O)[C@H](OC(C)=O)C(=C2C)C3(C)C)[C@@H](NC(=O)c2ccccc2)c2ccccc2)O1 (stereo not given in full),14.8%

# Tested on: OVCAR-5 ovarian
# Test: as above
# Settings: 10 µM unless noted
row,SMILES,growth
1,O=S(=O)(c1ccccc1)N1CCCN(c2nc(-c3ccccc3)nc3nc(-c4ccccc4)oc23)CC1,106%
2,Clc1ccc(-c2cn3ccsc3n2)c(Cl)c1Cl,88.5%
3,O=C(CN1C(=O)/C(=C/c2ccco2)SC1=S)NCCc1c[nH]c2ccc(F)cc12,105%
4,COc1cc(C2C3=C(COC3=O)N(CCO)c3cc4c(cc32)OCCO4)cc(OC)c1OC (stereo not given),41.5%
5,N/C(=N\c1nc2ccccc2s1)NC(=NC1CCCCC1)NC1CCCCC1,24.6%
6,CC(O)c1ncc(/C=C2\SC(=S)N(Cc3ccccc3)C2=O)s1 (stereo not given),98.6%
7,COc1ccc2nc3ccccc3c(NCc3ccc(F)cc3)c2c1,18.1%
8,COc1cc(-c2cc(-c3ccc(Nc4ncnc5cc(Cl)ccc45)cc3)nc(N3CCN(C)CC3)n2)cc(OC)c1OC,103%
9,O=C(Nc1cccnc1Nc1ccc(Cl)cc1)c1cn(Cc2ccc(F)cc2)nn1,105%
10,N#Cc1c(NC(=O)c2cccs2)[n+]([O-])c2ccc(Cl)cc2[n+]1[O-],114%
11,CCOC(=O)/C=C/c1c(C)[nH]c(=O)[nH]c1=O,71.8%
12,COc1ccc(C2C3=C(COC3=O)N(CCO)c3cc4c(cc32)OCCO4)cc1OC (stereo not given),67.1%
13,CN1CCN(c2ccc3c(c2)nc(NNC(=O)c2cnccn2)c2cccn23)CC1,49.3%
14,C=CCOC(=O)C1=C(C)NC(=O)NC1c1c(Cl)n(C)c2ccccc12 (stereo not given),96%
15,COc1ccc(Cl)cc1Nc1nc(C(F)(F)F)ccc1C(=O)N/N=C/c1ccccc1Cl,22%
16,N#Cc1c(-c2ccccc2)nc2c(c(-c3ccccc3)nn2-c2ccccc2)c1-c1ccc(N2CCOCC2)cc1,102%
17,O=C(CCCCCCCCC(=O)N/N=C\c1cc(Cl)ccc1O)N/N=C\c1cc(Cl)ccc1O,62%
18,CC12CCC(/C(=C/NNc3ccc([N+](=O)[O-])cc3[N+](=O)[O-])C1=O)C2(C)C (stereo not given),74.5%
19,Nc1ccc([N+](=O)[O-])cc1N=C/C=C/c1ccccc1,90.9%
20,CC1CN=C(c2cccc(-c3ccc(-c4ccccc4)o3)c2)N1 (stereo not given),-5.49% (active)

row,SMILES,growth
1,CCCCc1oc2ccccc2c1C(=O)c1ccc(O)cc1,84.3%
2,Cc1cc2oc(=O)cc(CP(=O)(O)O)c2cc1O,94%
3,CCOC(=O)C1=C(C)N=C2SC=C(c3ccccc3)N2[C@H]1c1cn[nH]c1-c1ccc(Cl)cc1,108%
4,CCN1C(=S)N(CC)C2C1NC(=S)N2/N=C/C=C/c1ccccc1OC (stereo not given),27.2%
5,CC(=O)N/C(=C1/OC(C(O)C(O)C(O)CO)CN1C)[P+](c1ccccc1)(c1ccccc1)c1ccccc1 (stereo not given),99.5%
6,CCn1cc(C(=O)N/N=C/c2ccc(Br)cc2)c(=O)c2cc(F)c(N3CCNC(C)C3)c(F)c21 (stereo not given),94%
7,CCNc1nc(-c2ccc(F)cc2)c(C#N)c(=O)n1C,56%
8,C(/C=C/c1ccccc1)=Nc1ccc(CCc2ccc(N=C/C=C/c3ccccc3)cc2)cc1,93.6%
9,O=C(N/N=C/c1ccc([N+](=O)[O-])cc1)c1ccc2nc(-c3ccc(Cl)cc3)[nH]c2c1,53.2%
10,Fc1ccc(CNc2c3ccccc3nc3ccccc23)cc1,38.5%
11,O=C(CSc1nnc2sc(Nc3cccc(Cl)c3)nn12)c1ccc(F)cc1,95.1%
12,Cn1c(=O)c2c(nc(NC3=NS(=O)(=O)c4ccccc43)n2Cc2ccccc2)n(C)c1=O,99.6%
13,O=c1nc(Nc2nc3ccccc3s2)[nH]c(=O)c2ccccc12,107%
14,c1ccc2cc(Cn3c[n+](Cc4ccc5ccccc5c4)c4ccccc43)ccc2c1,22.3%
15,Cc1[nH]c(/C=C/C(=O)c2ccc(C(F)(F)F)c(F)c2)c(C)c1C(=O)NCC(C)C,101%
16,O=C(Nc1cccc(NC(=O)C2CCCCC2)c1)c1ccccn1,105%
17,CCOC(=O)c1c2c(n3ccccc13)C(=O)c1ncccc1C2=O,42.2%
18,COc1ccc(C(c2cc(OC)c(OC)c(OC)c2)N2CCN(Cc3ccccc3)CC2)cc1 (stereo not given),84.7%
19,CN(C)c1ccc(/C=C2/C=C(c3ccccc3)OC2=O)cc1,108%
20,C#CC#CC#CC#CC#CC#CC#CC#CCC1OCC(COC(=O)O[C@@H](C(=O)O[C@H]2C[C@@]3(O)[C@@H](OC(=O)c4ccccc4)[C@@H]4[C@]5(OC(C)=O)CO[C@@H]5C[C@H](O)[C@@]4(C)C(=O)[C@H](OC(C)=O)C(=C2C)C3(C)C)[C@@H](NC(=O)c2ccccc2)c2ccccc2)O1 (stereo not given in full),18.8%
